Bioassay records: PubChem, National Center for Advancing Translational Sciences (NCATS)
VP16 counter = counter-screen for ROR gamma inhibitors: Gal4-VP16 reporter; Potency, µM (highest dose often 53.6 µM), for the others: at the highest dose activity, negative = inhibition, usual class: inhibitors; AID 2546; hit rate 3.5% among 310,000; Drosophila S2 Gal4-VP16 UAS-luciferase, luminescence, 20 h;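 also: Gal4-VP16 expression switched on by copper sulfate through the metallothionein promoter; potency is read from the fitted curve at half-maximal effect; % is scaled to controls: 0 for no effect and ±100 for the full control effect; nearly all actives have a fitted effect of over 50% in size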
ERG Ets-DNA blk = blocks human ERG Ets domain binding to DNA; P11308; hit rate 0.028% among 370,000; Potency, µM (highest dose often 76.9 µM), inactives show at the top dose FP activity, negative = inhibition, most hits filed as inhibitors; AID 624246; fluorescence polarization, His-ERG Ets domain / labelled DNA; active = well fitted inhibition curve with a large enough effect in the polarisation, with a control signal flat; inconclusive = small, poorly fitted or top-dose-only effect, or effect the other way, or a change in a side signal; inactive = no such curve, though single readings can be large or run the other way; the % refers to the polarisation;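 also: polarization taken with two DNA probes labelled with fluorescein and Texas red; potency is read from the fitted curve at half-maximal effect; % of control where 0% means no effect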
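His-tagged ERG Ets domain (1 uM in the protein solution; 300mM KCl, 50mM Tris-HCl, 1mM EDTA, 1mM DTT, pH 7.5) received compound, then a probe mix of 5 nM fluorescein-DNA and 100nM Texas-615-DNA. Fluorescence polarization was read for both dyes.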
Giardia kill = kills Giardia lamblia; Giardia lamblia trophozoite viability; activity change, % at 7.66 µM, hits read low; hit rate 0.15% among 340,000; AID 540267; in the data active = activity change below about -80%; inconclusive = between about -30% and that limit;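 also: parasites exposed to compound for two days anaerobically before the ATP read; % is scaled to controls: 0 for no effect and ±100 for the full control effect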
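Anaerobic 48 hrs incubation at 37 deg C of 100 trophozoites/well with test compounds; ATPLite 1-Step luminescence, 15-30 min RT, reports cellular ATP as viability.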
a7 integrin act = integrin-mediated muscular dystrophy alleviation activation; alpha7betagal myoblasts, beta-gal FDG fluorescence, 48 h; Potency, µM (titrated, usually from 38.3 µM), for inactives: at the top dose activation, usual class: activators; hit rate 0.064% among 350,000;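 also: potency is read from the fitted curve at half-maximal effect; 100% = response of the positive control SU9516; nearly all actives have a fitted effect of over 60% in size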
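Alpha7betagal+/- myoblasts (passage 13) were plated 16-24 hr, then exposed to compounds (1:260 dilution of DMSO stock) for 48 hours at 37C. After MPER lysis, β-galactosidase reporter activity was read as FDG fluorescence (ex 480/em 540) after 30 minutes.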
RORgamma inh = ROR gamma (mouse) transcription inhibition; P51450; Potency, µM (highest dose often 53.6 µM), for inactives: top-dose activity change, negative = inhibition, hits mostly inhibitors; Drosophila S2 Gal4-RORgamma UAS-luciferase reporter, 20 h; hit rate 5.4% among 310,000; also: potency is read from the fitted curve at half-maximal effect; % is scaled to controls: 0 for no effect and ±100 for the full control effect; nearly all actives have a fitted effect of over 60% in size
Target sequence (P51450 whole entry, looked up, the tested form may be a part): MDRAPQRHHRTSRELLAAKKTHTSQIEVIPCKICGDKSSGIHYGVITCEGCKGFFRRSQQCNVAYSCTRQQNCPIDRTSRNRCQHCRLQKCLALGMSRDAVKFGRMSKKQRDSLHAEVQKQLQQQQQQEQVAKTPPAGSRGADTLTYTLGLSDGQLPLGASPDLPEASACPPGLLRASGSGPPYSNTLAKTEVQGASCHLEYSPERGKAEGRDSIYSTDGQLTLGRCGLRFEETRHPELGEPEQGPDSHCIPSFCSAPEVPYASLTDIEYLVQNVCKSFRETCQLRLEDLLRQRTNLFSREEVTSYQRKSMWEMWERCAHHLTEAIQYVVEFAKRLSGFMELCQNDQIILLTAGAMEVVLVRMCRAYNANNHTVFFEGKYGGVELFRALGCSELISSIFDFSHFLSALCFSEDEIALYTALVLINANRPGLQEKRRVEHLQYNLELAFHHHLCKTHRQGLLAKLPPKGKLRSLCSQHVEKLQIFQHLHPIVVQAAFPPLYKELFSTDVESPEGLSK
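Luminescence from a UAS-regulated Photinus luciferase reporter in stably transfected Drosophila Schneider cells is measured; decreased signal marks ROR gamma inhibition. Fusion expression is induced by 700 uM copper sulfate for 20 hr.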
Starred values were filed as active, the others as inactive; ? = inconclusive; . = no result shown; [ ] = remark or other dose. The entries come from a sample that favours hits as a whole. Unless noted, calls follow the shape of the dose curve; as a rule, active = well fitted curve in the direction sought with a large enough effect; inconclusive = small, poorly fitted or top-dose-only effect, or another doubt; inactive = no such curve, though single readings can be large; an effect the other way counts as inactive or inconclusive.

SMILES	VP16 counter	ERG Ets-DNA blk	Giardia kill	a7 integrin act	RORgamma inh
CCS/C(N)=N/N=C/c1cc(C)ccc1O	2µM*	8%	-15	8%	0.71µM*
COc1ccc(-c2csc3ncnc(N4CCN(c5ccccc5[N+](=O)[O-])CC4)c23)cc1	-4%	8%	16	10µM*	14%
Cc1cc(/C=N/NC(=O)C(O)(c2ccccc2)c2ccccc2)c(C)n1-c1ccc(C(=O)O)cc1	?	-11%	8	6%	11µM*
CCOC(=O)CSc1ccc(-c2nc3ccccc3[nH]2)cn1	6%	2%	-5	15%	3%
O=C(N/N=C/c1ccc(Cl)s1)c1ccccc1[N+](=O)[O-]	7.1µM*	-4%	-1	22%	6.3µM*
Cc1cccc(NS(=O)(=O)c2ccc(C)c(C(=O)NCc3ccccn3)c2)c1	.	4%	-17	2%	.
CCN(CC)S(=O)(=O)c1cc(C(=O)Nc2cccnc2Cl)ccc1Cl	0%	1%	-6	4%	13%
FC(F)(F)c1cc(CCN2C(=S)NC[C@@H]2CC2CCCCC2)cc(C(F)(F)F)c1	6.3µM*	8%	1	20%	2.2µM*
CCn1ccc(=N)cc1	16µM*	6%	3	-1%	5%
CCn1c(COc2ccc(Cl)cc2)nnc1SCc1nc2ccccc2[nH]1	?	4%	15	?	11µM*
COc1ccc2nc(C)cc(N/N=C/c3ccc(F)cc3)c2c1	5µM*	2%	-81*	-54%	4µM*
CCCOc1ccc(CNC(=S)NCc2ccc(OC(C)C)cc2)cc1	7.1µM*	-2%	-4	-20%	7.1µM*
CCOC(=O)c1c(NC(=O)COC(=O)c2nc(Cl)ccc2Cl)sc2c1CCC2	-8%	-6%	5	-14%	?
S=c1[nH]nc(Cc2sc(-c3ccccc3)nc2-c2ccccc2)o1	?	-1%	-29	8%	11µM*
Cc1ccc(C2(C)NC(=O)N(CC(=O)NNC(=O)c3cc(C)oc3C)C2=O)cc1 (stereo not drawn)	.	20%	5	-8%	.
Cc1ccc(NC(=S)N(C)C(c2ccccc2)c2ccccc2)cc1C	10µM*	-6%	-1	-49%	3.5µM*
N#Cc1nc(NCC2CC2)nc(Nc2ccccc2)n1	2%	.	.	.	.
CCCN(c1ccc(C(C)C)cc1)S(=O)(=O)c1ccc2c(c1)n(C)c(=O)c(=O)n2C	.	2%	.	.	.
Cc1cc(C)c2c(N)c(C(=O)Nc3ncc(C)s3)sc2n1	2.8µM*	4%	-108*	18%	2µM*
COc1cc(/C=N/Nc2ccc(Cl)c(C(=O)O)c2)ccc1OC(=O)c1ccccc1F	-22%	-3%	3	-2%	-3%
CCCCCn1c(CN2CCN(c3ccc(OC)cc3)CC2)nc2c1c(=O)[nH]c(=O)n2C	.	5%	.	.	.
CCCC(=O)NC(=S)Nc1cccc(Cl)c1N1CCCC1	7.1µM*	-4%	-23	-7%	1.3µM*
Cc1cc(C(=O)CCl)c(C)n1CCc1ccccc1	-12%	-5%	2	-14%	17%
CN(C)c1ccc(/C=N/n2c(C3CCCCC3)n[nH]c2=S)cc1	6.3µM*	3%	14	-13%	2.5µM*
CCCN(CCC)S(=O)(=O)c1ccc(C(=O)Nc2nnc(-c3cccc(OC)c3)o2)cc1	0.63µM*	-4%	-8	-15%	0.4µM*
SMILES	VP16 counter	ERG Ets-DNA blk	Giardia kill	a7 integrin act	RORgamma inh
Cc1coc2c1c(C)cc1oc(=O)c(CC(=O)NCCCN3CCCC3=O)c(C)c12	-8%	1%	3	5%	-32%
COC(=O)CSCC(=O)Nc1nnc(-c2ccccc2C)s1	?	-8%	1	16%	?
O=C(NCCc1ccc(F)cc1)c1cc(-c2ccncc2)nc2ccccc12	-12%	.	.	.	16%
Cn1c(=O)c2c(nc(NCC3CCCC(CN)C3)n2Cc2ccc(Cl)cc2Cl)n(C)c1=O (stereo not drawn)	1%	5%	-7	-72%	-40%
CO[C@@H]1COC(=O)C/C=C\[C@@H](C)[C@@H]2C=C[C@H](O)[C@@H](COC(=O)CCC[C@H]1C)O2	-2%[10 µM]	.	.	.	-2%[10 µM]
CCn1nc(C)cc1-c1nnc(Sc2ncc([N+](=O)[O-])s2)n1C	4.5µM*	4%	0	-75%	5µM*
O=C(NC(=S)Nc1cccc(Cl)c1N1CCCCC1)c1cccs1	?	-3%	10	-23%[7.66 µM]	0.71µM*
CCCCn1c(C)cc2c(c1=O)[C@H]1O[C@](CCCC)(Cc3c1ccc1ccccc31)O2	5%[10 µM]	.	.	.	-16%[10 µM]
CC(NC(=O)COC(=O)Cc1ccsc1)c1ccccc1 (stereo not drawn)	-4%	-6%	17	-1%	14%
Cc1cc(NC(=O)c2cccc(Cl)c2)n[nH]1	.	1%	14	-7%	.
Cc1cc([N+](=O)[O-])ccc1-c1ccc(/C=N/NC(=O)c2ccc(Br)o2)o1	7.9µM*	5%	18	-12%	7.1µM*
Cc1ccc(-c2cc(NC(=O)CCl)n(-c3ccccc3)n2)cc1	5µM*	4%	-10	-23%	6.3µM*
COc1cc(/C=N/NC(=O)C(=O)NCC2CCCO2)ccc1O (stereo not drawn)	1%	10%	-2	?	-3%
Cc1cc(Cl)ccc1Nc1ncccc1C(N)=O	3%	7%	-3	-8%	?
COC(=O)CN=Cc1c(C)[nH]n(-c2ccccc2)c1=O	5%	0%	1	4%	0%
O=C(NC(=S)N1CCN(c2ccc([N+](=O)[O-])cc2)CC1)c1ccco1	1.4µM*	-2%	-21	8%	0.71µM*
COc1ccc(/C=C/C(=O)NC2CC3CCC2C3)cc1 (stereo not drawn)	16%	-23%	10	-38%	19%
COC(=O)c1ccc(OCC(O)CN(CC(C)C)CC(C)C)cc1 (stereo not drawn)	-9%	-1%	10	-13%	?
O=C(NC(=S)NCCc1ccc(Cl)cc1)c1ccco1	?	2%	14	-2%	8.9µM*
C/C(=N/OC(=O)C1CC12CCC2)c1ccc(Br)cc1 (stereo not drawn)	-10%	-1%	8	-54%	-37%
CCN1CCN(c2ccc(NC(=O)c3cc(S(=O)(=O)N4CCCC4)ccc3Cl)cc2)CC1	.	30%	8	-21%	.
CN1C=CC(C(C(N)=O)c2ccccc2)c2ccccc21 (stereo not drawn)	.	.	.	-12%	.
COc1cccc2nc3cc(C)c(C)cc3nc12	?	-9%	-23	5%	10µM*
O=C(NC(=S)Nc1ccccc1O)c1ccc(Cl)cc1Cl	7.1µM*	7%	-17	?	2.5µM*
COc1cc(C(=O)Nc2ccc(-c3nc4cc(C)ccc4o3)c(O)c2)cc(OC)c1OC	-22%	.	-9	11%	3.5µM*
Cc1nnc(NC(=O)c2nc(S(=O)(=O)Cc3ccccc3C)ncc2Cl)s1	0.71µM*	-14%	10	-63%	3.5µM*
O=C(NNc1cccc(Cl)c1)c1cccnc1Oc1ccccc1	-7%	-1%	-22	-27%	9%
